In PubChem BioAssay:
Some of the results follow. Results filed as inconclusive are left out. Unmarked numbers belong to inactive results. Calls of active or inactive are those of the source.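 Rule for the calls, unless noted: active = thallium entry rate above the same plate's blocked-transporter control wells by more than 3 SD; inconclusive = the two repeat wells disagree; inactive = the rest.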

Experiments:
[1] = target: Solute carrier family 12 member 5 (Homo sapiens) (UniProt Q9H2X9); assay: KCC2 modulators in sodium-free buffer, confirmation, cell-based, HEK293 KCC2, thallium flux, secondary assay (AID 1713;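 active = thallium flux slope above the same plate's solvent-only control mean plus 3 SD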); conditions: FluoZin2 fluorescence, at 10 µM, active compounds read high
[2] = PubChem AID 1714; conditions: HEK293-KCC2 + bumetanide/ouabain, thallium flux FluoZin2; at 10 µM; active compounds read high;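 note: raw slope of fluorescence over initial fluorescence between 10 and 20 s after thallium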
[3] = target: Solute carrier family 12 member 5 (Homo sapiens) (UniProt Q9H2X9); assay: KCC2 modulators without ouabain present, confirmation, cell-based, HEK293 KCC2, thallium flux, FluoZin2, secondary assay 2 (AID 1715;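 active = thallium flux slope more than 3 SD above or below the plate's solvent-only control mean, mostly below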;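 note: raw slope with 0.1% DMSO as baseline and bumetanide as block control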); conditions: HEK293-KCC2, thallium flux FluoZin2 fluorescence; at 10 µM; actives lie on both sides; F/F0 rise rate, 10–20 s post-thallium
[4] = thallium flux modulation in parental HEK cells, confirmation, counter-screen for KCC2 modulator project, cell-based, counterscreen 1 (AID 1716;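 active = thallium flux rate significantly above the same plate's solvent-only control wells, beyond their mean plus 3 SD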); conditions: HEK293 parental cells, thallium flux FluoZin2, ouabain; at 10 µM; baseline-ratio fluorescence slope, 10–20 s after thallium
[5] = target: Solute carrier family 12 member 5 (Homo sapiens) (UniProt Q9H2X9); assay: KCC2 inhibitors and activators, ouabain retest, confirmation, HEK-KCC2 cells (AID 1717;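 active = thallium flux slope beyond 3 SD from same-plate DMSO control mean in most replicates, usually higher, sometimes lower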;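 note: slope of initial-normalized fluorescence between seconds 10 and 20 after thallium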); conditions: HEK293-KCC2, thallium flux FluoZin2 fluorescence, at 10 µM, bidirectional: low = inhibitor, high = activator
[6] = native HEK Tl+ uptake effects, second counter-screen – HEK cells, counterscreen 2, counter-screen for KCC2 modulator project, confirmation (AID 1718;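 active = thallium flux slope above the same plate's solvent-control mean plus 3 SD in both duplicate wells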;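 note: run without ouabain in cells lacking the KCC2 cotransporter; slope of fluorescence scaled to its starting value between 10 and 20 s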); conditions: HEK293 parental, thallium flux FluoZin-2 fluorescence slope; at 10 µM

Sequence of Solute carrier family 12 member 5 (Homo sapiens) (Q9H2X9 whole entry, looked up): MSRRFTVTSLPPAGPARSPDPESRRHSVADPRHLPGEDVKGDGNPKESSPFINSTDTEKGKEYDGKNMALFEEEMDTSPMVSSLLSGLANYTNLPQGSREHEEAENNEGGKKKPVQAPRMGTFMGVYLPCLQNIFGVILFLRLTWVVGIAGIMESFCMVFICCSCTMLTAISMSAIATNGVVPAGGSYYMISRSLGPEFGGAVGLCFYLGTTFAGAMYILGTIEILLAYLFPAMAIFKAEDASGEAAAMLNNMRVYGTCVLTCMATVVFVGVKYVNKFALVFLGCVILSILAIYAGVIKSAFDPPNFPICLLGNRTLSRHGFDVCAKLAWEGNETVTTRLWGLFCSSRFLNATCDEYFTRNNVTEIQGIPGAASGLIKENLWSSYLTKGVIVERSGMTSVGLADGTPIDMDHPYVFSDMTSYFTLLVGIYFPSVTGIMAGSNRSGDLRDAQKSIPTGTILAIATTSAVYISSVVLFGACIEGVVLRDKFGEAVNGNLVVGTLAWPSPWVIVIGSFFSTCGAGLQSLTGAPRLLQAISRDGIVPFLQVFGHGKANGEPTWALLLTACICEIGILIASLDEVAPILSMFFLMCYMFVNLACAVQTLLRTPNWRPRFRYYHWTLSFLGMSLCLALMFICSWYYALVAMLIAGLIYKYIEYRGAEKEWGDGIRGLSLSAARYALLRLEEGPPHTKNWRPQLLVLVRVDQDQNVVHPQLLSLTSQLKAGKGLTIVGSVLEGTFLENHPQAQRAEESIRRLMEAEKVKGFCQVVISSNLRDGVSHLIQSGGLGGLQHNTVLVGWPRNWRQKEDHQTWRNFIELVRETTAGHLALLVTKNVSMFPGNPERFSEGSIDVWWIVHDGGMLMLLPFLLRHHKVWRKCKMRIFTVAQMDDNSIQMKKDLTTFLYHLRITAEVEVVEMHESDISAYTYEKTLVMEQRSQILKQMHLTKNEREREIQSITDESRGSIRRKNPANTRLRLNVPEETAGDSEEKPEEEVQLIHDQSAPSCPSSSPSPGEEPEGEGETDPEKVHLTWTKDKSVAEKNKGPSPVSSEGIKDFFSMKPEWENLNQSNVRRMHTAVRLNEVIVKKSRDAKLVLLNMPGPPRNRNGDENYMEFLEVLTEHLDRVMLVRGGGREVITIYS

Structure (SMILES)	normalised thallium flux (F/F0 slope) [1]	normalized thallium flux [2]	normalized thallium flux [3]	thallium flux rate (normalised fluorescence) [4]	raw Tl+ flux slope (below DMSO = inhibition, above = activation) [5]	thallium flux slope [6]
Brc1ccc(C2=CC(c3ccco3)n3ncnc3N2)cc1 (stereo not given)	0.00373 (active)	0.00178 (active)	0.0209 (active)	0.00407 (active)	0.00899 (active)	0.00724 (active)
COc1cccc(-c2nnc(NC(=O)c3ccc(S(=O)(=O)N(CC(C)C)CC(C)C)cc3)o2)c1	0.0109	0.0246 (active)	0.0331	0.0752 (active)	0.0359 (active)	0.0148 (active)
O=C(CN(c1cccc(Cl)c1)S(=O)(=O)c1ccccc1)NN=C1CCCC1	0.0069	0.00505	0.0271	0.00791	0.0178	0.00991
O=C(NNc1ccccc1Cl)C(O)(c1cccc(C(F)(F)F)c1)c1cccc(C(F)(F)F)c1	0.0066	0.018 (active)	0.035	0.0219 (active)	0.0285 (active)	0.018 (active)
Oc1c(C=Nc2cccc3nsnc23)ccc2ccccc12	0.00934	0.00749	0.0296	0.00781	0.0438	0.0106
O=C(Nc1nc2c(F)cc(F)cc2s1)C1COc2ccccc2O1 (stereo not given)	0.017 (active)	0.0963 (active)	0.0398	0.0378 (active)	0.0383 (active)	0.0155 (active)
S=C(NN=C1CCN(Cc2ccccc2)CC1)NC1CCCCC1	0.0184	0.00465	0.0249 (active)	0.00811	0.0155 (active)	0.0111
CCOC(=O)c1c(C)[nH]c(C)c1C(=O)CSc1nc(N)cc(N)n1	0.00797	0.00434	0.0294	0.00758	0.0193	0.0105
COc1ccc(C(=O)NC(=S)NNC(=O)c2c(-c3ccccc3)noc2C)cc1	0.00558	0.0445 (active)	0.0501 (active)	0.0354 (active)	0.0401 (active)	0.0396 (active)
CN(C)c1nc(=Nc2cccc(Cl)c2)ss1	0.0466 (active)	0.104 (active)	0.0563 (active)	0.0721 (active)	0.0696 (active)	0.0487 (active)
O=C(NC(CC(=O)N1CCN(c2ccccc2)CC1)c1ccccc1)c1ccccc1Cl (stereo not given)	0.00747	0.00528	0.0333	0.00637	0.019	0.00971
COc1ccc(Oc2c(Cl)cnn(-c3ccccc3)c2=O)cc1	0.00949	0.0065	0.0314	0.00741	0.0166 (active)	0.00996
O=C(COC(=O)c1cc([N+](=O)[O-])ccc1NCc1ccccc1)NC1CCCCC1	0.00664	0.00478	0.0252 (active)	0.00762	0.0168 (active)	0.0115
Cc1ccc(C)c(NC(=S)NNC(=O)c2csc(C)c2)c1	0.0109	0.013 (active)	0.034	0.0173 (active)	0.0256 (active)	0.012
S=c1[nH]nc(Nc2ccccc2)s1	0.00869	0.00545	0.026 (active)	0.00742	0.0108 (active)	0.00974
O=C(CNC(=O)c1ccco1)OCC(=O)c1ccccc1	0.00594	0.00472	0.0319	0.00754	0.0197	0.01
O=C(CSCc1ccccc1)N1CCc2ccccc21	0.00671	0.00485	0.027	0.0071	0.0219 (active)	0.00997
COC(=O)c1sccc1NC(=O)c1cc(OC)c(OC)c(OC)c1	0.00806	0.00564	0.029	0.00681	0.0198	0.00953
COc1cccc(-c2nc(S(=O)(=O)c3ccccc3)c(N3CCOCC3)o2)c1	0.00627	0.0046	0.0314	0.00767	0.0193	0.0105
O=c1[nH]c2ccccc2s1	0.00622	0.00492	0.0299	0.00725	0.0175	0.00982
